Source: PubChem BioAssay (Milwaukee Institute for Drug Discovery)
Cy5 interf NS3h: enhances or quenches Cy5 fluorescence in NS3h assay | Cy5-dT15 DNA with NS3h, fluorescence interference; actives lie on both sides; signal over control mean, under 1 quenches | fluorescence interference ratio at 100 µM | 16,000 tested, 6% active | AID 720488;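 active = compound fluorescence over control fluorescence at most 0.8, a quencher, or at least a set upper limit, an enhancer; inactive = ratio between 0.8 and the set upper limit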
HCV NS3h FP: blocks HCV NS3 helicase binding to DNA; NS3h Cy5-dT15 DNA binding, fluorescence polarization; inhibition, % at 100 µM; 16,000 tested, 1.6% active;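 active = inhibition above the average over every tested compound plus 3 SD, cut at about 40% in these data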
NS3h confirm: hepatitis C NS3 helicase inhibition, confirmation | shares compounds with HCV NS3h FP | NS3h binding to Cy5-dT15 DNA, fluorescence polarization | inhibition, % at 100 µM | 240 tested, 20% active;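 active = percent inhibition of 50% or more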
SSB FP counter: counter-screen for HCV NS3 helicase inhibitors: E. coli SSB binding; 240 tested, 40% active; shares compounds with HCV NS3h FP; inhibition, % at 100 µM; E. coli SSB binding Cy5-dT15, fluorescence polarization;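 active = inhibition of at least 50%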;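 also: displacers lower Cy5 polarization so higher inhibition means more SSB displaced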
Target sequence (P0AGE0 whole entry, looked up): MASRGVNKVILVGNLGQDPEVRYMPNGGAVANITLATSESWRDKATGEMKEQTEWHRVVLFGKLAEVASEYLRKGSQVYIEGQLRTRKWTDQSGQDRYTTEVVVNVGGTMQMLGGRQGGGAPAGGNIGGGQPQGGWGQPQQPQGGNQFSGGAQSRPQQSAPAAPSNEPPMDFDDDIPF
Cy5 SSB fluor CB: enhances or quenches Cy5-DNA fluorescence with E. coli SSB; shares compounds with HCV NS3h FP; Cy5-dT15/E. coli SSB fluorescence interference; actives lie on both sides; fluorescence interference ratio at 100 µM; 240 tested, 8% active;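 active = fluorescence interference ratio at or above 1.2, signal boosting, or at or below 0.8, signal quenching; inactive = ratio between 0.8 and 1.2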
Cy5 fluor confirm: confirmation counter-screen for HCV NS3 helicase inhibitors: fluorescence interference. shares compounds with HCV NS3h FP. Cy5-dT15 DNA/NS3h fluorescence interference counterscreen. fluorescence interference ratio at 100 µM, hits read low. 240 tested, 44% active;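 active = fluorescence interference ratio at or below 0.8 quencher or at or above a set limitenhancer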
Large screens that a line does not name were inactive (follow-up assays come after a bar, where shown). Shown are actives, neighbours in structure and some others; about 6.9% of the full set was active somewhere.

CCN(CC)c1ccc(C(=O)Nc2ccc(Cl)c(Cl)c2)cc1	none
COC(=O)C1CC(=O)N(c2ccc(Cl)cc2)C1 (stereo not given)	none
O=C(NC(=S)Nc1ccc2oc(-c3ccc(Cl)c(Cl)c3)nc2c1)c1ccccc1	Cy5 interf NS3h 1.2, HCV NS3h FP 102 | NS3h confirm inactive | SSB FP counter inactive | Cy5 SSB fluor CB inactive | Cy5 fluor confirm 0.8
CCOc1ccc(N2C(=O)C=CC2=O)c([N+](=O)[O-])c1	HCV NS3h FP 64 | NS3h confirm inactive | SSB FP counter inactive | Cy5 SSB fluor CB inactive | Cy5 fluor confirm inactive
Nc1ccc(C(=O)c2ccc(N)c(N)c2)cc1N	none
O=C(O)CCCc1nc2ccccc2s1	none
C=CCN1C(=O)NC(=O)/C(=C/C=C/c2ccco2)C1=O	Cy5 interf NS3h 1.3, HCV NS3h FP 78 | NS3h confirm inactive | SSB FP counter inactive | Cy5 SSB fluor CB inactive | Cy5 fluor confirm 0.76
O=C(O)CCC(=O)Nc1ccc2nn(-c3ccccc3)nc2c1	none
CC(=O)Oc1ccc(C(=O)Nc2cccc(C(=O)NCC(C)C)c2)cc1	none
CN(C)c1ccc(NS(=O)(=O)c2ccc(N3C(=O)CCC3=O)cc2)cc1	HCV NS3h FP 49.5 | NS3h confirm inactive | SSB FP counter 61.2 | Cy5 SSB fluor CB inactive | Cy5 fluor confirm inactive
O=C1NN(c2ccccc2)C(=O)/C1=C/c1ccc(Br)o1	HCV NS3h FP 94 | NS3h confirm 52 | SSB FP counter 107 | Cy5 SSB fluor CB inactive | Cy5 fluor confirm 0.79
O=C(CCc1ccccc1)Nc1ccc(Br)cn1	none
COc1cc(/C=C2/SC(=S)NC2=O)ccc1OC(=O)c1ccccc1Br	HCV NS3h FP 42 | NS3h confirm inactive | SSB FP counter inactive | Cy5 SSB fluor CB inactive | Cy5 fluor confirm 0.78
O=C1C=CC(=O)N1c1cccc([N+](=O)[O-])c1	HCV NS3h FP 63 | NS3h confirm 66 | SSB FP counter inactive | Cy5 SSB fluor CB inactive | Cy5 fluor confirm inactive
O=C(CCCN1C(=O)/C(=C\c2cccc(Br)c2)SC1=S)Nc1ccc(C(=O)O)cc1	none | NS3h confirm inactive | SSB FP counter inactive | Cy5 SSB fluor CB inactive | Cy5 fluor confirm inactive
O=C(NCCO)C1COc2ccccc2O1 (stereo not given)	none
O=C1N=c2ccc(Br)cc2=C1c1sc(=S)n(C(Cc2ccccc2)C(=O)O)c1O (stereo not given)	Cy5 interf NS3h 0.76, HCV NS3h FP 76 | NS3h confirm inactive | SSB FP counter 66 | Cy5 SSB fluor CB 0.75 | Cy5 fluor confirm inactive
COC(=O)C1=C(C)NC2=C(C(=O)c3ccccc32)C1c1ccccc1OCc1ccc(Cl)cc1Cl (stereo not given)	none
CCCSc1nnc(NC(=O)c2cccc(Cl)c2)s1	none
COC(=O)CN1C(=O)/C(=C/c2ccccn2)SC1=S	none
CCN(CC)CCNC(=O)c1ccc(NC(=S)NC(=O)c2cccnc2)cc1	Cy5 interf NS3h 0.72, HCV NS3h FP 63 | NS3h confirm inactive | SSB FP counter inactive | Cy5 SSB fluor CB 0.77 | Cy5 fluor confirm inactive
O=C1NN(c2ccc(Cl)cc2)C(=O)/C1=C\c1ccc(-c2cccc(C(=O)O)c2)o1	HCV NS3h FP 55 | NS3h confirm inactive | SSB FP counter 61 | Cy5 SSB fluor CB inactive | Cy5 fluor confirm 0.73
Cc1ccc(OCC(N)=O)c(Br)c1	none
C=CCN1C(=O)/C(=C\c2ccc(OCCOc3cccc(OC)c3)cc2)SC1=S	none
O=C(Nc1ccc(OCc2ccccc2)cc1)C(c1ccccc1)c1ccccc1	none
O=C(Nc1ccccc1Br)C1CN(S(=O)(=O)c2ccccc2)CCN1S(=O)(=O)c1ccccc1 (stereo not given)	none
O=C(Nc1ccc(Cl)c(Cl)c1)c1nn2c(c1Br)NC(c1cccs1)CC2C(F)(F)F (stereo not given)	none
CCCN1C(=O)c2ccccc2NC1c1cccc(F)c1 (stereo not given)	none
O=C(NC(=S)N1CCOCC1)c1ccccc1	Cy5 interf NS3h 0.403, HCV NS3h FP 109.9 | NS3h confirm inactive | SSB FP counter inactive | Cy5 SSB fluor CB inactive | Cy5 fluor confirm inactive
COc1cc(/C=C2/SC(=S)N(C)C2=O)ccc1OCCOc1ccc(Br)cc1	none
C=CCc1cccc2cc(C(=O)NCCc3ccccc3)c(=O)oc12	none
Cc1ccc(N2C(=O)C(=O)C(=C(O)c3ccccc3)C2c2ccc(O)cc2)cc1Cl (stereo not given)	none
NC1=NN(c2ccc(N)cc2)CC1	Cy5 interf NS3h 0.076, HCV NS3h FP active | NS3h confirm 90 | SSB FP counter 100 | Cy5 SSB fluor CB 0 | Cy5 fluor confirm 0.072
COc1ccc(C)cc1NC(=O)c1ccc(OC)c([N+](=O)[O-])c1	none
Cc1ccc(Cl)cc1NC(=O)CSc1nnnn1-c1ccccc1	none
Cc1ccccc1C1(Cc2ccccc2)C(=O)c2ccccc2C1=O	none
CCS(=O)(=O)c1nnnn1-c1ccccc1	none
Cc1ccc(-c2nnc(SCC(=O)Nc3ccc(F)cc3)o2)cc1	HCV NS3h FP 62 | NS3h confirm inactive | SSB FP counter inactive | Cy5 SSB fluor CB inactive | Cy5 fluor confirm inactive
CC(=O)Nc1ccc(-c2nc3ccc(-c4ccc5nc(-c6ccc(NC(C)=O)cc6)oc(=O)c5c4)cc3c(=O)o2)cc1	HCV NS3h FP 55.6 | NS3h confirm inactive | SSB FP counter inactive | Cy5 SSB fluor CB inactive | Cy5 fluor confirm inactive
CC1=C/C(=N/N=C2\NC(=O)C(CC(=O)Nc3ccc(C(=O)O)cc3)S2)CC(C)(C)C1 (stereo not given)	HCV NS3h FP 89.4 | NS3h confirm 61.6 | SSB FP counter 95.1 | Cy5 SSB fluor CB inactive | Cy5 fluor confirm 0.754
CCOc1ccc(C(=O)Nc2cc(OC)ccc2OC)cc1[N+](=O)[O-]	HCV NS3h FP 89 | NS3h confirm inactive | SSB FP counter inactive | Cy5 SSB fluor CB inactive | Cy5 fluor confirm inactive
O=C(Nc1ccc(Cl)cc1)Nc1nnc(Cc2ccc(F)cc2)s1	none
O=C(Nc1ccccc1C(F)(F)F)c1nn2c(c1Cl)NC(c1ccccc1)CC2C(F)(F)F (stereo not given)	none
O=C1c2ccccc2-c2onc3ccc(N4CCCCC4)c1c23	HCV NS3h FP 52 | NS3h confirm inactive | SSB FP counter 71 | Cy5 SSB fluor CB 1.2 | Cy5 fluor confirm 0.79
COc1c(Cl)ccc(Cl)c1C(=O)Nc1c(C)cccc1C(C)C	none
COc1cc(NC(=O)c2cc3nc(-c4ccc5c(c4)OCO5)cc(C(F)(F)F)n3n2)c(OC)cc1Cl	none
Cc1ccccc1OCC(=O)Nc1cccc(F)c1	none
O=C(Nc1ccc(Cl)cc1)c1nn2c(c1Cl)NC(c1ccc(Cl)cc1)CC2C(F)(F)F (stereo not given)	none
CCOc1ccc(N2C(=O)NC(=O)/C(=C\c3ccc(-c4ccc([N+](=O)[O-])cc4OC)o3)C2=O)cc1	none
COC(=O)c1ccc(N2C(=O)c3ccccc3C2=O)cc1	none
